H9c2 protect = cardioprotection against H2O2-induced cell death, primary screen, uHTS, H9c2 cells, ATPLite luminescence; protection from H2O2 cell death, % at 20 µM; AID 588492, 2011; hit rate 0.63% among 360,000; H9c2 cardiomyocytes, H2O2 injury protection, 2 h;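 active = compounds giving at least 50% protection of heart cells from peroxide-induced death in the single-dose screen, raw or plate-pattern-corrected value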;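 note: 0% = DMSO wells with peroxide and 100% = DMSO wells without peroxide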
FAS TE block = FAS thioesterase domain inhibitors, primary screen, biochemical, fluorescence intensity, uHTS | Fatty acid synthase (Homo sapiens), P49327 | recombinant FAS-TE, OMFH fluorogenic substrate, fluorescence endpoint | inhibition, % at 15 µM | hit rate 0.67% among 360,000;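 active = compounds whose normalised, plate-corrected inhibition of enzyme fluorescence in the single-dose primary screen is 50% or more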;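 note: 0% = DMSO with enzyme and 100% = substrate without enzyme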
PLC-gamma1 inh = PLC-gamma1 enzyme inhibitors, primary screen, biochemical, fluorescence, purified enzyme; inhibition, % at 12.2 µM; 1-phosphatidylinositol 4,5-bisphosphate phosphodiesterase gamma-1 (Homo sapiens), P19174; fluorogenic substrate; AID 720700, 2013; hit rate 0.84% among 370,000; in the data active = inhibition above about 9.5%
PLC-beta3 inh = human PLC-beta3 inhibitors, primary screen, biochemical, fluorescence. 1-phosphatidylinositol 4,5-bisphosphate phosphodiesterase beta-3 (Homo sapiens), Q01970. Purified PLC-beta3, fluorogenic substrate. inhibition, % at 12.2 µM. hit rate 0.18% among 370,000. AID 720704, 2013;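 note: 0% = median of compound wells on plate and 100% = full blocker control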
PLCg1 ctr = PLC-gamma1 enzyme inhibitors, counter-screen for PLC-beta3 inhibitor project, biochemical, fluorescence. inhibition, % at 12.3 µM. purified PLC-gamma1, fluorogenic substrate. AID 743258, 2014. shares compounds with PLC-gamma1 inh. hit rate 3.1% among 3,300; in the data active = inhibition above about 9.5%
PLCb3 confirm = PLC-beta3 inhibitor confirmation, biochemical, fluorescence, purified enzyme | shares compounds with PLC-gamma1 inh | fluorogenic substrate fluorescence | inhibition, % at 12.3 µM | hit rate 1% among 3,300
The depositor's hits bear a star; i = inactive; / = no result given. Shown are actives, neighbours in structure and some others; about 2.2% of the full set was active somewhere. Cut-off read from the data, not from the text of the source, unless noted: active = inhibition above about 11%; inactive = the rest.

SMILES	H9c2 protect	FAS TE block	PLC-gamma1 inh	PLC-beta3 inh	PLCg1 ctr	PLCb3 confirm
O=C(CN1C(=O)COc2ccc(S(=O)(=O)N3CCCCCC3)cc21)NCc1ccc(F)cc1	0	6	2	0	/	/
COC(=O)c1cn(CC(C)n2c(=O)c3ccccc3n2Cc2cc(C(C)C)no2)nn1 (stereo unspecified)	/	/	-22	-23	/	/
CC(C)(C)c1ccccc1OCC(O)CN1CCN(c2ccccn2)CC1 (stereo unspecified)	-4	6	12*	-4	0	-2
C[C@H](CO)N1C[C@H](C)[C@@H](CN(C)C(=O)Nc2ccc(-c3cccs3)cc2)OCc2cn(nn2)CCCC1=O	/	/	-53	-77	/	/
CCOC(=O)C1CCN(C(=O)c2c(-c3c(F)cccc3Cl)noc2C)CC1	1	-5	10*	3	-3	-17
O=C(CSc1nnc(-c2cccnc2)n1-c1ccc(Cl)cc1)Nc1ccc(S(=O)(=O)Nc2nccs2)cc1	/	/	-4	-2	/	/
Cc1cccc(Oc2ccc(C(=O)NC3CCSC3=O)cn2)c1C (stereo unspecified)	-4	-3	4	15*	-1	0
Cc1cc(-c2nc(C)c(C(=O)NNS(=O)(=O)c3ccc(Cl)cc3Cl)s2)no1	-2	-1	-1	-9	/	/
CC(=O)N(C)c1ccc(N=Nc2c(C)[nH]n(-c3ccccc3)c2=O)cc1	11	3	4	-2	/	/
Cc1cccc(N/C=C/C(=O)c2ccc(Cl)cc2)c1	-16	8	-15	-35	/	/
CCOC(=O)C1=C(CC)Nc2ccccc2N=C1NC(=O)Cn1cnc2ccccc2c1=O	-1	-1	9.5*	8	-7	-3
CCCCn1c(N)c(N(CCOC)C(=O)COC(=O)COc2cc(C)ccc2Cl)c(=O)[nH]c1=O	1	-8	0	-7	/	/
CN(C)c1ccc(NC(=O)C(=O)NCCOc2ccccc2)cc1	-4	3	-1	2	/	/
COc1cc(Cl)ccc1NC(=S)N(CCN1CCOCC1)C1CCN(C(C)=O)CC1	-5	-6	11*	10	-7	-9
O=C(c1ccco1)N1CCN=C1SCc1ccccc1Cl	3	10	-2	17*	-1	1
CCCN(CC(=O)Nc1ccccc1OC)C(=O)c1ccc2ncsc2c1	1	0	-1	2	/	/
CCOC(=O)[C@@]12CCCC=C1N(CCc1ccc(Cl)cc1)C(=O)[C@H]2CC(=O)NCc1ccc(OC)c(OC)c1	/	/	1	-2	/	/
CCc1ccc(NS(=O)(=O)c2ccc3c(c2)CCN3C(=O)CCC(=O)O)cc1	0	2	10*	0	-6	-5
CCC(Sc1nc(C)cc(C)n1)C(=O)Nc1cc(C)on1 (stereo unspecified)	2	-8	11*	11*	-6	-1
CCN(CC)S(=O)(=O)c1cccc(-c2nnc(SCC(N)=O)n2CCc2ccccc2)c1	3	-8	12*	7	7	4
COc1ccc(-n2ncc(C(C)NS(=O)(=O)c3cc(C)sc3C)c2C)cc1 (stereo unspecified)	2	-8	1	2	/	/
CC(C)(C)NC(=O)NC(=O)COc1ccc(Br)cc1Br	-18	21	11*	7	-2	1
Cc1c(C=NNC(=O)c2ccc(Br)cc2)c2ccccn2c1C(=O)c1ccncc1	11	-4	-2	-7	/	/
CC(=O)Nc1ccc(C(=O)N2CCCCC2c2cc(C(=O)NCc3cccnc3)no2)cc1 (stereo unspecified)	7	0	0	3	/	/
CC(=O)Nc1ccc(NC(=O)COC(=O)c2ccc(C)s2)cc1	-4	-11	11*	-2	-4	2
SMILES	H9c2 protect	FAS TE block	PLC-gamma1 inh	PLC-beta3 inh	PLCg1 ctr	PLCb3 confirm
O=C(NC(Cc1cn(Cc2ccccc2)cn1)C(=O)O)OCC1c2ccccc2-c2ccccc21 (stereo unspecified)	2	5	/	/	/	/
COc1ccc(NC(=O)c2cc(-c3ccc(C)cc3)on2)cc1OC	-3	-3	0	-5	/	/
COc1cc(-c2cc(C(=O)Nc3ccncc3)c3ccccc3n2)cc(OC)c1OC	50	1	-89	-103	/	/
C1CCCCCC2(CCCCC1)OCC(CN1CCOCC1)O2 (stereo unspecified)	-9	12	2	5	/	/
C=CCn1c(Cc2cccs2)nnc1SCC(=O)Nc1ccc(OCc2ccccc2)cc1	/	/	0	-2	/	/
CN(CC(=O)Nc1ccccc1C(F)(F)F)C(=O)C1CCN(C(=O)c2ccc(Cl)cc2)CC1	-3	-5	-1	-2	/	/
CCCCNc1c(-c2ccc(OC)c(Sc3ccc(OC)cc3)c2)nc2cnccn12	4	28	i	i	/	/
COc1ccc(Nc2nnc(SC(C(=O)Nc3cc(C)ccc3C)c3ccccc3)s2)cc1 (stereo unspecified)	-7	5	5	3	/	/
O=C(COC(=O)c1ccc(S(=O)(=O)NCc2ccco2)cc1)Nc1ccccc1OC(F)F	12	3	5	12*	-6	-1
COc1ccccc1CN1CCC(n2nccc2NC(=O)c2ccccc2Cl)CC1	7	-6	11*	1	-2	0
COCCSc1ccccc1C(=O)Nc1nncs1	6	-4	10*	4	-1	1
COc1cccc(-c2cc(NC=O)c3ncc(-c4cc(OC)c(OC)c(OC)c4)n3c2)c1	8	2	-27	-41	/	/
CCOc1ccc(N(CC(=O)NC(C)C)C(=O)CCC(=O)Nc2ccccn2)cc1	0	-5	4	-3	/	/
Cc1cc(Oc2ccc([N+](=O)[O-])cc2)nc(N2CCOCC2)n1	4	2	12*	7	-1	-7
O=C(COC(=O)Cn1cnc2ccccc2c1=O)Nc1ccccc1OC(F)F	-6	-4	3	-1	/	/
CC(C)OC(=O)c1ccccc1C(=O)c1ccc(N)c([N+](=O)[O-])c1	2	7	9.8*	3	-3	0
CC(C)(C)OC(=O)N[C@H](C(=O)OC(C)(C)C)c1ccc2c(c1)OCO2	3	5	10*	4	3	-3
C[C@H]1[C@@H](OC(=O)Nc2ccccc2F)CC[C@@]23CCCN2C(=O)CCC[C@@H]13	/	/	0	4	/	/
O=C(CSc1nccn1Cc1ccco1)Nc1ccc(F)cc1	-1	-2	1	-5	/	/
COc1cccc(S(=O)(=O)Nc2ccc3c(c2)OCCO3)c1	-5	-2	9.6*	-3	-3	-1

Compound activity deposited in PubChem by several laboratories.
